Measured values published in PubChem BioAssay (NCI).
This is part of a sample that, as a whole, favours compounds with a hit. Of some 79,000 tested, about 15% had one in any assay. Values without a mark were called inactive. Calls of active or inactive are those of the source. Rule as the data show it: active = growth inhibition above about 70%; inactive = the rest.

Tests used:
[1] = NCI Yeast Anticancer Drug Screen. Data for the wt1 strain (AID 149);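 also: 0% = growth of vehicle-treated wt1 cultures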; settings: S. cerevisiae wt1 strain (SPY 50644) growth inhibition, hits give high values
Outline: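 Vehicle-normalised growth inhibition; strain wt1; compound exposure.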

[2] = NCI Yeast Anticancer Drug Screen. Data for the rad50EPP+ strain (AID 151);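 also: 0% = growth of vehicle-treated control cultures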; settings: S. cerevisiae rad50 mutant strain, hits give high values
Outline: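 Vehicle-normalised growth inhibition; rad50EPP+ yeast strain, altered in DNA damage repair, compound-treated.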

[3] = NCI Yeast Anticancer Drug Screen. Data for the mgt1 strain (AID 153); settings: S. cerevisiae mgt1 mutant growth inhibition, hits give high values
Outline: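 Vehicle-normalized growth inhibition is determined in mgt1 yeast, a strain selected for a defined alteration in DNA repair or cell cycle control.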

[4] = NCI Yeast Anticancer Drug Screen. Data for the rad50 strain (AID 155);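 also: 0% = growth of vehicle-only cultures of the same strain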; settings: S. cerevisiae rad50 strain growth inhibition, hits give high values
Outline: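 A DNA repair-deficient yeast mutant serves as the test organism; compound-induced growth inhibition is calculated against vehicle-treated cells.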

[5] = NCI Yeast Anticancer Drug Screen. Data for the mec2-1 strain (AID 157); settings: S. cerevisiae mec2-1 strain, hits give high values
Outline: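 Mutant yeast (mec2-1) grown with compound; growth inhibition relative to vehicle control reported.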

[6] = NCI Yeast Anticancer Drug Screen. Data for the rad14 strain (AID 159);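 also: 0% = growth of vehicle-treated control cultures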; settings: S. cerevisiae rad14 strain growth inhibition, hits give high values
Outline: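 Vehicle-treated cultures served as the baseline for growth inhibition of a DNA repair-mutant yeast strain exposed to each compound.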

[7] = NCI Yeast Anticancer Drug Screen. Data for the sgs1 mgt1 strain (AID 161);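 also: 0% = growth of cultures given vehicle only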; settings: S. cerevisiae sgs1 mgt1 strain, hits give high values
Outline: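 Percent growth inhibition was derived by comparing compound-exposed mutant yeast with vehicle-exposed cultures. The strain carries alterations in DNA damage repair.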

[8] = NCI Yeast Anticancer Drug Screen. Data for the CLN2oe strain (AID 163);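 also: 0% = growth of vehicle-only control cultures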; settings: S. cerevisiae CLN2oe strain, hits give high values
Outline: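 Compounds are applied to yeast harbouring a defined cell-cycle control change; reduced growth compared with vehicle-treated controls gives the value.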

[9] = NCI Yeast Anticancer Drug Screen. Data for the cln2 rad14 strain (AID 165);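 also: 0% = growth equal to vehicle treated cultures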; settings: S. cerevisiae cln2 rad14 strain, hits give high values
Outline: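 Readout is yeast growth inhibition versus vehicle-treated controls, using a strain with cln2 and rad14 alterations exposed to compound.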

[10] = NCI Yeast Anticancer Drug Screen. Data for the bub3 strain (AID 167); settings: S. cerevisiae bub3 mutant strain, hits give high values
Outline: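 Inhibition values come from growth of compound-treated mutant yeast normalised to vehicle-treated controls.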

[11] = NCI Yeast Anticancer Drug Screen. Data for the wt2 strain (AID 169);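 also: 0% = growth of vehicle-treated yeast cultures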; settings: S. cerevisiae wt2 strain growth inhibition, hits give high values
Outline: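 Against vehicle-treated controls, the growth of yeast exposed to each compound was compared, and the inhibition was recorded.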

[12] = NCI Yeast Anticancer Drug Screen. Data for the mlh1 strain (AID 171);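 also: 0% = growth of vehicle-treated control cultures of the same strain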; settings: S. cerevisiae mlh1 strain growth inhibition, hits give high values
Outline: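 Measured: yeast growth. Reference: vehicle-treated controls. Organism: strain with a defined alteration affecting DNA damage repair or cell cycle control, treated with compound.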

[13] = NCI Yeast Anticancer Drug Screen. Data for the sgs1 strain (AID 173);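 also: 0% = growth of vehicle-only control cultures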; settings: S. cerevisiae sgs1 mutant, hits give high values
Outline: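 Each compound was added to cultures of the altered yeast strain. Growth was recorded, and inhibition was derived by comparison with vehicle controls.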

[14] = NCI Yeast Anticancer Drug Screen. Data for the mlh1 rad18 strain (AID 175); settings: S. cerevisiae mlh1 rad18 strain growth inhibition, hits give high values
Outline: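 Genetically defined yeast (DNA repair-deficient) exposed to compounds; growth inhibition determined relative to vehicle.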

[15] = NCI Yeast Anticancer Drug Screen. Data for the rad18 strain (AID 177); settings: S. cerevisiae rad18 mutant growth inhibition, hits give high values
Outline: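 Vehicle-treated cultures served as the baseline for scoring compound-induced growth inhibition in DNA-repair-mutant yeast.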

[16] = at 5.0 µM (retest, dose inferred, filed as 0.5)
[17] = at 50.0 µM (retest, dose inferred, filed as 5.0)

S=C1NC2=C(CSC/C2=C\c2ccc(Cl)cc2)C(c2ccc(Cl)cc2)N1 (stereo not drawn)
growth inhibition ([1]; at 1.2 µM): 8%
growth inhibition ([1]; at 3.7 µM): 19%
growth inhibition ([1]; at 11.0 µM): 24%
growth inhibition ([1]; at 33.0 µM): 61%
growth inhibition ([1]; at 100.0 µM): 76% (active)
growth inhibition ([2]; at 1.2 µM): -3%
growth inhibition ([2]; at 3.7 µM): 12%
growth inhibition ([2]; at 11.0 µM): 12%
growth inhibition ([2]; at 33.0 µM): 16%
growth inhibition ([2]; at 100.0 µM): 9%
growth inhibition ([3]; at 1.2 µM): 29%
growth inhibition ([3]; at 3.7 µM): 31%
growth inhibition ([3]; at 11.0 µM): 44%
growth inhibition ([3]; at 33.0 µM): 72% (active)
growth inhibition ([3]; at 100.0 µM): 82% (active)
growth inhibition ([4]; at 1.2 µM): 20%
growth inhibition ([4]; at 3.7 µM): 42%
growth inhibition [4, 16]: -9%
growth inhibition ([4]; at 11.0 µM): 56%
growth inhibition ([4]; at 33.0 µM): 74% (active)
growth inhibition [4, 17]: 94% (active)
growth inhibition ([4]; at 50.0 µM): 92.9% (active)
growth inhibition ([4]; at 100.0 µM): 71% (active)
growth inhibition ([5]; at 1.2 µM): 0%
growth inhibition ([5]; at 3.7 µM): -1%
growth inhibition [5, 16]: 5%
growth inhibition ([5]; at 11.0 µM): 24%
growth inhibition ([5]; at 33.0 µM): 61%
growth inhibition [5, 17]: 95% (active)
growth inhibition ([5]; at 50.0 µM): 83.7% (active)
growth inhibition ([5]; at 100.0 µM): 77% (active)
growth inhibition ([6]; at 1.2 µM): 11%
growth inhibition ([6]; at 3.7 µM): 26%
growth inhibition ([6]; at 11.0 µM): 38%
growth inhibition ([6]; at 33.0 µM): 71% (active)
growth inhibition ([6]; at 100.0 µM): 74% (active)
growth inhibition [7, 16]: 6%
growth inhibition [7, 17]: 92% (active)
growth inhibition ([7]; at 50.0 µM): 96.5% (active)
growth inhibition ([8]; at 1.2 µM): -14%
growth inhibition ([8]; at 3.7 µM): 14%
growth inhibition ([8]; at 11.0 µM): 28%
growth inhibition ([8]; at 33.0 µM): 44%
growth inhibition ([8]; at 100.0 µM): 71% (active)
growth inhibition [9, 16]: 11%
growth inhibition [9, 17]: 92% (active)
growth inhibition ([9]; at 50.0 µM): 95.2% (active)
growth inhibition ([10]; at 1.2 µM): -39%
growth inhibition ([10]; at 3.7 µM): -7%
growth inhibition [10, 16]: -7%
growth inhibition ([10]; at 11.0 µM): 16%
growth inhibition ([10]; at 33.0 µM): 56%
growth inhibition [10, 17]: 96% (active)
growth inhibition ([10]; at 50.0 µM): 94.8% (active)
growth inhibition ([10]; at 100.0 µM): 77% (active)
growth inhibition ([11]; at 1.2 µM): 25%
growth inhibition ([11]; at 3.7 µM): 31%
growth inhibition ([11]; at 11.0 µM): 39%
growth inhibition ([11]; at 33.0 µM): 68%
growth inhibition ([11]; at 100.0 µM): 83% (active)
growth inhibition ([12]; at 1.2 µM): 3%
growth inhibition ([12]; at 3.7 µM): 26%
growth inhibition ([12]; at 11.0 µM): 46%
growth inhibition ([12]; at 33.0 µM): 72% (active)
growth inhibition ([12]; at 100.0 µM): 75% (active)
growth inhibition ([13]; at 1.2 µM): 42%
growth inhibition ([13]; at 3.7 µM): 45%
growth inhibition ([13]; at 11.0 µM): 66%
growth inhibition ([13]; at 33.0 µM): 84% (active)
growth inhibition ([13]; at 100.0 µM): 87% (active)
growth inhibition [14, 16]: 16%
growth inhibition [14, 17]: 96% (active)
growth inhibition ([14]; at 50.0 µM): 90.7% (active)
growth inhibition ([15]; at 1.2 µM): 15%
growth inhibition ([15]; at 3.7 µM): 25%
growth inhibition ([15]; at 11.0 µM): 28%
growth inhibition ([15]; at 33.0 µM): 63%
growth inhibition ([15]; at 100.0 µM): 73% (active)
